Experimental findings from PubChem BioAssay AID624305 (National Center for Advancing Translational Sciences (NCATS), 2012) are described below.

Each structure is given as a SMILES string. Inconclusive results are not listed. Values without a mark were called inactive. Calls of active or inactive are those of the source. Calls follow the shape of the dose curve; as a rule, active = well fitted activation curve with a large enough effect; inconclusive = small, poorly fitted or top-dose-only effect; inactive = no such curve, though single readings can be large or run the other way.
Potency is read from the fitted curve at half-maximal effect.

This assay is described as follows: qHTS assay for re-activators of p53 using a Luc reporter: Hit Validation. Also: nearly all actives have a fitted effect of over 75% in size. As to activation: 0% is about no effect. To be noted: p53-responsive luciferase reporter cells, luminescence, H1299 line expressing heat-sensitive Ala138Val p53; series mostly up to 46.1 µM; activation: at the top concentration. From the text: The p53 tumor suppressor plays a key role in suppression of tumorigenesis and in human carcinogenesis. It is frequently found inactivated in human cancers, mainly by point mutation. These point mutations are found in a wide variety of human cancers and a majority of them affect the DNA binding domain of the protein. The point mutations either alter native p53 conformation or abolish DNA contact. Additionally, cancer cells with p53 mutations are more resistant to chemo-radiation therapies.
In order to find activators to reactivate this important protein, a cell-based screen for p53-dependent luciferase-reporter expression was developed. A p53-null H1299 lung cancer cell line was stably co-transfected with a temperature sensitive p53 mutant, p53-A138V, and a p53-responsive BP100-luciferase reporter. This cell model has previously been characterized in a gene chip profiling experiment for p53 activation. By lowering the culture temperature from 37 deg C (mutant p53 conformation) to 32 deg C (w.t. p53 conformation), a 30-60 fold increase in activation of luciferase activity is observed. At assay temperate, 37 deg C, basal reporter expression is very low and after the addition of detection reagent, a luminescent read-out is carried out. This is the hit validation assay, confirming the hits identified from the primary screen.
NIH Chemical Genomics Center [NCGC]
NIH Molecular Libraries Probe Production Centers Network [MLPCN]
Assay Provider (PI): Yi Sung, University of Michigan at Ann Arbor
5ul of 1000 cells per well are dispensed in all wells except column 4, into white solid-bottom TC-treated Kalypsys plates. The cells are kept in Opti-MEM and supplemented with 10% FBS and dispensed using a Multidrop (Thermo). Then using the Kalypsys pin-tool, 23nl of compounds are pinned. The compounds are starting concentration at 10mM, with 1:5 dilution, 4 points, and the control compound nocodazole is pinned in column 1 at 25mM, 1:3 dilution, in duplicate, 25mM nocodazole is pinned in column 2. Please note, all concentrations are working concentrations. 5ul of 1pM purified luciferase enzyme is dispensed using the Kalypsys dispenser in column 4. Plates are incubated for 24 hrs at 37 deg C, 5% CO2, and 95% humidity. Then 4ul of the detection reagent Amplite (ABD Bioquest) is added using the Kalypsys dispenser. Plates are incubated for 10 min at ambient room temperature and are then read on the ViewLux (Perkin Elmer) using a clear filter for a luminescent read-out.
Turning to `c1cnc2c(OCc3nc4ccccc4[nH]3)cccc2c1`, the Potency is 6.51 µM (active).

Regarding `C/C(=C\COc1ccc2ccc(=O)oc2c1)CC[C@@H](O)C(C)(C)O`, the “activation” value is 34.9%. Same read-out and setting: as for `COc1ccc2oc(-c3cccc(NC(=O)CSc4ccc(Cl)cc4)c3)nc2c1`, the figure is -2.44% [at 9.22 µM]. In the case of `CC(=O)/C=C(\C)Nc1ccc(-c2cnc(-c3ccccc3)o2)cc1`, the Potency was 2.59 µM (active). Regarding `COc1ccc(-c2nc(-c3ccc(NC(=O)c4ccncc4)cc3)no2)cc1OC`, the “activation” value is -19.3%.

`CCc1ccc2oc(-c3ccc(N)cc3)nc2c1`: the Potency was 0.092 µM (active). Regarding `Cn1ncc([N+](=O)[O-])c1C(=O)Nc1ccc(C2CCCCC2)cc1`, the “activation” value is 24%.

Regarding `CCCN1CCC(=NNC(=O)CSc2cc(C)c(Br)cc2C)CC1`, the “activation” value is -9.9%.

For the compound `Cc1ccc(C)c(C(=O)COC(=O)c2n[nH]c3ccccc23)c1`, the Potency was 18.4 µM (active).

Take `CCN1CCN(/C=N/c2nc3c(s2)CCCC3)CC1`: the “activation” value is -13%.

For `CCc1ccc(-n2cc(-c3ccc([N+](=O)[O-])cc3)[nH]c2=S)cc1`, the “activation” value is -89.6%. Still for that read-out and setting: the result for `COc1ccc(C(=O)C(CN2CCCC2)c2ccccc2)cc1` (stereo not given) reads -30.7%; that for `CNC(=S)N/N=C/c1cc(Br)cc(Br)c1O`, -9.38%; that for `Cc1ccc(/C=C(\C#N)C(=O)NCC2CCCO2)o1` (stereo not given), 65.6%.

As to `Cc1c(C(=O)NC2=NCCS2)oc2ccccc12`, the Potency is 0.58 µM (active).

For `COc1ccc(CCC(=O)Nc2ccc(-c3noc(-c4ccc(OC)c(OC)c4)n3)cc2)cc1`, the “activation” value was 28.1%. Same read-out and setting: the result for `Cc1ccc(C(=O)NCC(=O)N2CCCCCC2)cc1` reads 26%. Take `CC(=O)Nc1ccc(SCC(=O)c2cc(C)n(-c3ccccc3)c2C)cc1`: the Potency is 5.8 µM (active).

For the compound `O=C(CNS(=O)(=O)c1cccc(Cl)c1)Nc1ccc(-c2nc3ccccc3s2)cc1`, the Potency is 16.4 µM (active). Take `CCN(CC)C(=O)CSc1ncnc2c(-c3cccs3)nsc12`: the “activation” value was 20.3%.

As to `COc1ccc(/C(C)=N/Nc2nccnc2Cl)cc1`, the Potency was 16.4 µM (active). Turning to `O=C(NCCN1CCCCC1)Nc1cccc(C(F)(F)F)c1`, the “activation” value is -0.521%. In the case of `Cc1ccc(-c2nnc(SCc3ccccc3F)o2)cc1`, the Potency is 1.3 µM (active).

As to `Cc1ccc(C(=O)Nc2cnc3sc(C)nn3c2=O)cc1`, the Potency was 6.51 µM (active).

Regarding `CCOc1ccc(-n2c(SCc3nc(-c4cccs4)no3)nnc2-c2ccncc2)cc1`, the “activation” value is -12.5%. Regarding `CC(=O)N1CCN(C(=O)COC(=O)COc2c(C)cc(C)cc2C)CC1`, the “activation” value is 16.7%. As to `COc1ccccc1NC(CC(=O)c1ccccc1)C(=O)OCC(=O)c1ccc(F)cc1` (stereo not given), the Potency is 0.231 µM (active). For `O=C(COC(=O)c1ccc(F)cc1)NC1CC1`, the “activation” value is -10.4%. Take `Clc1ccc(-c2cn3c(n2)-c2ccccc2C3)cc1Cl`: the Potency is 10.3 µM (active). For `CC(C)(C)OC(=O)N1CCC(C(=O)Nc2ccc3c(c2)CCC3)CC1`, the Potency was 23.1 µM (active). On the same count and under the same terms, the result for `COc1cc(/C=N/Nc2nc3ccccc3s2)ccc1OC(=O)c1ccccc1F` reads 1.46 µM (active). Turning to `Cc1ccc(C(=O)c2cc([N+](=O)[O-])ccc2N2CCCCC2)cc1C`, the “activation” value was -17.7%. For the compound `COCCCN=C(c1ccco1)n1c(=S)nc(-c2ccco2)n(CCCOC)c1=S`, the “activation” value was 39.6%.

`Cc1ccc2cc3cc(C(=O)N4CCCCCC4)oc3nc2c1`: the Potency was 10.3 µM (active). As for `CC(=O)c1cccc(NC(=O)c2sc(Cl)nc2C)c1`, the “activation” value is 7.29%. Same read-out and setting: as for `COc1ccc(C2/C(=C(/O)c3ccc(C)cc3)C(=O)C(=O)N2CCCN2CCOCC2)cc1` (stereo not given), the figure is -17.2%; as for `O=C(NNC(=O)C1CCCO1)c1ccccc1Cl` (stereo not given), -6.25%.

For the compound `c1ccc(-c2cn3nc(-c4ccccc4)cnc3n2)cc1`, the Potency is 0.92 µM (active). On the same count and under the same terms, as for `Cc1sc(NC(=O)c2ccc(Cl)s2)c(C(N)=O)c1C`, the figure is 4.11 µM (active). The same measure, in the same setting: as for `Cc1ccnc(NC(=S)NC(=O)c2cccs2)c1`, the figure is 0.082 µM (active).
